Screen size: about 290,000 compounds; about 3,000 (1%) were called active. This is one part of a sample in which actives are shown more often than they occur. Cut-off read from the data, not from the text of the source: active = inhibition mostly above about 36% (no sharp cut-off); inactive = mostly below about 34%.
These compounds were tested against T1, Nucleotide-binding oligomerization domain-containing protein 1, Homo sapiens (UniProt Q9Y239) (assay: inhibition of NOD1-driven NF-kB reporter – cell-based, luminescence, uHTS, primary screen (AID 1578)).
T1 sequence (whole entry): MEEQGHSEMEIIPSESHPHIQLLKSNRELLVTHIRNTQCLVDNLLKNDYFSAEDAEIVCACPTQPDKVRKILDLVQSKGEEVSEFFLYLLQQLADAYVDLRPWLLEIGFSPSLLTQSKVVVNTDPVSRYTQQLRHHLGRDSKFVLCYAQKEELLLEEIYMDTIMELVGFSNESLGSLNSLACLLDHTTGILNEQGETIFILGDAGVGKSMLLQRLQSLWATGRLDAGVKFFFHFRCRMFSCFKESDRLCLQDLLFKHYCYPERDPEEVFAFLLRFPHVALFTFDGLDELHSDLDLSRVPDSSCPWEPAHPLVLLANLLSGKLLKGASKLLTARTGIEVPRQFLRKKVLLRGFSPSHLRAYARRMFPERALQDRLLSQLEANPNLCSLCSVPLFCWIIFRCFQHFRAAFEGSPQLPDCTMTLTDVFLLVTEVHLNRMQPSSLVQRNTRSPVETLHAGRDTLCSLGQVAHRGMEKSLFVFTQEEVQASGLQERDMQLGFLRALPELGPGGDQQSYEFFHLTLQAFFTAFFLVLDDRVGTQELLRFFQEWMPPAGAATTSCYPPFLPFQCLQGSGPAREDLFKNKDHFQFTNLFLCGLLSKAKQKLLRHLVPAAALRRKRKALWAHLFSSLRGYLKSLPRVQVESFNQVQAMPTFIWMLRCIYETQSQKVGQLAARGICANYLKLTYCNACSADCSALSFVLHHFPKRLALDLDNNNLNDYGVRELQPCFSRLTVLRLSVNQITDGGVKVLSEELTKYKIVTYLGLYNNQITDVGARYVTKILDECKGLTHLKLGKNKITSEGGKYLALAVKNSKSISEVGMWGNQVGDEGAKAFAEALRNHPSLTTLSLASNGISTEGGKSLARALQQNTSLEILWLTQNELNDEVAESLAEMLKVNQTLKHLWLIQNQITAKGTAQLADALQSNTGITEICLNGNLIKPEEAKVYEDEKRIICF

Question: How did the outcome turn out when `O=Cc1cn(Cc2cccc([N+](=O)[O-])c2)c2ccccc12` was run?
Answer: Its outcome is “active”.

Question: Which outcome does the source give for `CCCCCn1c(=O)c(C(=O)Nc2cnccn2)c(O)c2ccccc21` here?
Answer: Its outcome is “active”.

Question: Which outcome does the source give for `COc1ccc(Oc2cc(NC(=O)c3nn(C)cc3[N+](=O)[O-])cc([N+](=O)[O-])c2)cc1` here?
Answer: Its outcome is “active”.

Question: With `CCCCCCn1c(=O)c(C(=O)Nc2cnccn2)c(O)c2ccccc21` as the compound, how does the outcome read?
Answer: Its outcome is “active”.

Question: Which outcome does the source give for `CCOc1ccc(-c2c(C)n(-c3ccc(OCC)cc3)c3[n+]2CCCCC3)cc1.[O-][Cl+3]([O-])([O-])[O-]` here?
Answer: The outcome was “active”.

Question: With `O=c1c2ccccc2nc(/C=C/c2ccc([N+](=O)[O-])o2)n1-c1ccc(O)cc1` as the compound, how does the outcome read?
Answer: The outcome was “active”.

Question: How did the outcome turn out when `CCOc1ccc(-c2cc(C)[n+](CCN(CC)CC)c(-c3ccc(OCC)cc3)c2)cc1.[O-][Cl+3]([O-])([O-])[O-]` was run?
Answer: The outcome was “active”.

Question: How did the outcome turn out when `C=C1C(=O)O[C@H]2C[C@@H](C)[C@@H]3C=CC(=O)[C@@]3(C)C[C@H]12` was run?
Answer: Its outcome is “active”.

Question: Which outcome does the source give for `C[C@@H]1O[C@@H](O[C@H]2C[C@@H](O)[C@]3(CO)[C@H]4[C@H](O)C[C@]5(C)[C@@H](C6=CC(=O)OC6)CC[C@]5(O)[C@@H]4CC[C@]3(O)C2)[C@H](O)[C@H](O)[C@H]1O` here?
Answer: Its outcome is “active”.

Question: With `Cc1nn(C(C)(C)C)c(C)c1/C=N/OC(=O)Nc1ccc(Cl)c(Cl)c1` as the compound, how does the outcome read?
Answer: The outcome was “active”.

Question: For `CCn1nc(-c2ccccc2)nc2c(=O)n(C)c(=O)nc1-2`, which outcome is on record?
Answer: Its outcome is “active”.

Question: With `NC(=O)c1cn(C2OC(CO)C(O)C2O)c2ncnc(N)c12.O` (centres undefined) as the compound, how does the outcome read?
Answer: The outcome was “active”.

Question: With `CC(C)(C)c1ccc(CSc2cnn(C(C)(C)C)c(=O)c2Cl)cc1` as the compound, how does the outcome read?
Answer: The outcome was “active”.

Question: For `C=C1C(=O)O[C@@H]2C[C@@H](C)[C@@H]3C=CC(=O)[C@@]3(C)[C@@H](OC(=O)CC(=O)O[C@H]3[C@@H]4C(=C)C(=O)O[C@@H]4C[C@@H](C)[C@@H]4C=CC(=O)[C@]43C)[C@H]12`, which outcome is on record?
Answer: Its outcome is “active”.

Question: For `Cc1nn(C(C)(C)C)c(C)c1/C=N/OC(=O)Nc1ccc(Cl)cc1`, which outcome is on record?
Answer: The outcome was “active”.

Question: For `C=C1C(=O)O[C@@H]2C[C@@H](C)[C@@H]3C4OC4C(=O)[C@@]3(C)[C@@H](O)[C@H]12` (some centres undefined), which outcome is on record?
Answer: Its outcome is “active”.

Question: With `CC(=O)c1c(C)n(C2CCCCC2)c2ccc(O)cc12` as the compound, how does the outcome read?
Answer: Its outcome is “active”.

Question: With `Cc1nc2c(=O)n(C)c(=O)nc-2n(C)n1` as the compound, how does the outcome read?
Answer: The outcome was “active”.

Question: Which outcome does the source give for `CC(C)CC(NC(=O)CCCNC(=O)CCC(=O)OC1O[C@H]2OC3(C)CC[C@H]4[C@H](C)CCC(C1C)C24OO3)C(=O)O` (some centres undefined) here?
Answer: The outcome was “active”.

Question: `CC[C@@]1(O)C(=O)OCc2c1cc1n(c2=O)Cc2cc3ccccc3nc2-1` was tested. Which outcome did it give?
Answer: Its outcome is “active”.

Question: How did the outcome turn out when `CCCCN=C[C@]12CCC(O)CC1(O)CCC1[C@@H]2CC[C@]2(C)[C@H](C3C=CC(=O)O3)CCC12O` (some centres undefined) was run?
Answer: Its outcome is “active”.

Question: How did the outcome turn out when `O=c1c2ccccc2nc(/C=C/c2ccccc2O)n1-c1ccccc1O` was run?
Answer: Its outcome is “active”.

Question: With `CC1=CC(=Cc2sc3ccccc3[n+]2C)C=C(C)O1.[O-][Cl+3]([O-])([O-])[O-]` as the compound, how does the outcome read?
Answer: The outcome was “active”.

Question: How did the outcome turn out when `CCn1nc(/C=C/c2ccccc2)nc2c(=O)n(C)c(=O)nc1-2` was run?
Answer: Its outcome is “active”.

Question: With `C[C@H]1CCC[C@@H](O)CCC/C=C/c2cc(O)cc(O)c2C(=O)O1` as the compound, how does the outcome read?
Answer: Its outcome is “active”.

Question: How did the outcome turn out when `COc1ccc(-c2cc(-c3ccccc3)[n+](C)c(-c3ccccc3)c2)cc1.[O-][Cl+3]([O-])([O-])[O-]` was run?
Answer: Its outcome is “active”.

Question: `CC(=O)OC[C@]12CCC(C)=C[C@H]1O[C@@H]1[C@H](O)[C@@H](OC(C)=O)[C@@]2(C)[C@]12CO2` was tested. Which outcome did it give?
Answer: The outcome was “active”.

Question: Which outcome does the source give for `CCC(C)NC(=O)CCC(=O)OC1O[C@H]2OC3(C)CC[C@H]4[C@H](C)CCC(C1C)C24OO3` (some centres undefined) here?
Answer: The outcome was “active”.

Question: How did the outcome turn out when `CCC(C)C(NC(=O)CCCNC(=O)CCC(=O)OC1O[C@H]2OC3(C)CC[C@H]4[C@H](C)CCC(C1C)C24OO3)C(=O)O` (some centres undefined) was run?
Answer: The outcome was “active”.

Question: Which outcome does the source give for `COc1ccc(-[n+]2c(-c3ccccc3)cc(-c3ccc(C)cc3)cc2-c2ccccc2)cc1.[O-][Cl+3]([O-])([O-])[O-]` here?
Answer: Its outcome is “active”.

Question: For `Cc1cccc(-n2c(/C=C/c3ccc([N+](=O)[O-])o3)nc3ccccc3c2=O)c1`, which outcome is on record?
Answer: The outcome was “active”.

Question: For `CC(C)[C@H]1C(=O)O[C@H](C(C)C)C(=O)N(C)[C@@H](C(C)C)C(=O)O[C@H](C(C)C)C(=O)N(C)[C@@H](C(C)C)C(=O)O[C@H](C(C)C)C(=O)N1C`, which outcome is on record?
Answer: Its outcome is “active”.

Question: Which outcome does the source give for `C[C@]12CCC3C(CCC4=CC(O)CC[C@@]43/C=N/O)C1(O)CCC2C1=CC(=O)OC1` (some centres undefined) here?
Answer: Its outcome is “active”.

Question: How did the outcome turn out when `O=C(c1ccc(Cl)cc1)C1CCCN(Cc2cccc3ncccc23)C1` (centres undefined) was run?
Answer: Its outcome is “active”.
